PD-1 reverse act = reversal of PD-1 mediated T-cell inhibition | activation, % (no concentration beside the values) | 29,000 tested, under 10 active | primary human CD4 T cells, PD-L1 beads, CellTiter-Glo 96 h; call rule not given here;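 note: 0% = median vehicle wells and 100% = positive control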
Hedgehog inh = Sonic Hedgehog pathway inhibition; Shh-LIGHT2 Gli-luciferase reporter, 30 h; inhibition, % (test concentration not listed); 2.1% of 22,000 active; AID 2313;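 active = mean inhibition across valid replicates above about 65%, limit read from the data; inconclusive = mean under the limit, yet half or more replicates past it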;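 note: pathway switched on by Shh-conditioned medium diluted 1 in 25 in low serum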
NOMO-1 viab = STK33 inhibitor candidate reducing NOMO-1 cell viability; inhibition, % (concentration not given with the values); 7.5% of 37,000 active; NOMO-1 AML viability, CellTiter-Glo luminescence, 72 h; AID 2330; in the data active = inhibition above about 80%; inconclusive = no clear call, values can overlap the other calls
* = called active by the depositor; ? = inconclusive; . = no result shown. In the library only some 7.7% were active in any assay of this set; here they are far more common.

SMILES	PD-1 reverse act	Hedgehog inh	NOMO-1 viab
C[C@H](CO)N1C[C@H](C)[C@@H](CN(C)Cc2ccc3c(c2)OCO3)Oc2c(NC(=O)Nc3ccc(F)cc3)cccc2C1=O	-4.0	-43.7	72.3
CO[C@@]12[C@H](COC(N)=O)C3=C(C(=O)C(C)=C(N)C3=O)N1C[C@@H]1N[C@@H]12	-30.4	34.0	142.1*
CC1CCc2c(sc3ncnc(NCCc4nc5ccccc5[nH]4)c23)C1 (configuration not stated)	.	.	96.6*
C[C@@H]1CN([C@@H](C)CO)C(=O)c2cc(N(C)C)ccc2O[C@H]1CN(C)Cc1ccc(Oc2ccccc2)cc1	-3.3	1.2	43.7
CCn1c(SCC(=O)Nc2ccccc2OC)nnc1-c1ccncc1	-0.6	.	-0.5
COc1ccc(CN(C)C[C@@H]2Oc3c(NC(=O)Nc4ccc(F)cc4)cccc3C(=O)N([C@@H](C)CO)C[C@H]2C)cc1	-5.0	29.6	110.3*
CC1=CC=C(C=O)C(C)(C)C1OC(=O)/C=C(\C)CO (configuration not stated)	-0.4	0.1	4.6
COc1ccc2c(c1)SC1=NC(=O)C(Cc3ccccc3)C(=O)N12 (configuration not stated)	0.6	19.6	5.9
C[C@H]1CN([C@@H](C)CO)C(=O)Cc2cc(N(C)C)ccc2O[C@H]1CN(C)Cc1ccc(Cl)c(Cl)c1	-2.1	28.5	-0.6
CC(=O)c1cccc(NC(=O)COc2ccccc2C(=O)Nc2ccccc2C#N)c1	-4.9	.	71.2
C[C@H](CO)N1C[C@H](C)[C@@H](CN(C)Cc2ccc(Cl)c(Cl)c2)Oc2ccc(NC(=O)Nc3ccc(F)cc3)cc2C1=O	-5.2	.	53.0
CC1CCc2c(sc3ncnc(SCCOc4ccccc4)c23)C1 (configuration not stated)	3.6	.	-13.2
C=C1C(=O)O[C@@H]2/C=C(/CO)CC/C=C(/C=O)C[C@@H](O)[C@@H]12	-9.6	34.6	108.6*
C[C@H]1CN([C@@H](C)CO)C(=O)c2cc(NC(=O)Nc3cccc4ccccc34)ccc2O[C@H]1CN(C)CC1CCCCC1	-0.6	.	24.5
C[C@H]1CN([C@@H](C)CO)C(=O)c2cccc(NC(=O)NC3CCCCC3)c2O[C@@H]1CN(C)S(=O)(=O)c1ccc(Cl)cc1	1.1	29.7	5.3
O=C(CSc1nc2ccccc2[nH]1)Nc1ccccc1-c1ccccc1	.	.	0.0
C[C@H](CO)N1C[C@H](C)[C@H](CN(C)Cc2ccc(Oc3ccccc3)cc2)Oc2ccc(NS(=O)(=O)c3cccs3)cc2CC1=O	-0.8	16.7	31.7
C[C@H](CO)N1C[C@H](C)[C@@H](CN(C)C(=O)Nc2ccc(C(F)(F)F)cc2)Oc2c(NC(=O)c3nc4ccccc4s3)cccc2C1=O	-2.4	5.9	13.1
Nc1ncnc(NCc2cccnc2)c1[N+](=O)[O-]	0.2	.	4.4
Cn1c(SCCC(=O)O)nnc1-c1ccncc1	0.7	.	6.2
N#Cc1ccc(NC(=O)Cn2ccc([N+](=O)[O-])n2)cc1	.	.	35.2
COc1ccc(NC(=O)CSc2nnc(-c3ccccc3)c(-c3ccccc3)n2)cc1	1.7	.	-18.6
COc1cc(COc2ccc3c4c(c(=O)oc3c2)CCC4)cc(OC)c1OC	1.6	-15.0	33.7
C[C@H]1CN([C@@H](C)CO)C(=O)Cc2cc(NS(=O)(=O)c3ccc(Cl)cc3)ccc2O[C@H]1CN(C)Cc1ccc(-c2ccccc2)cc1	2.6	31.7	110.6*
C[C@H]1CN([C@@H](C)CO)C(=O)Cc2cc(NC(=O)Nc3ccc(F)cc3)ccc2O[C@H]1CN(C)CC1CCCCC1	-1.1	-17.6	105.4*
SMILES	PD-1 reverse act	Hedgehog inh	NOMO-1 viab
Cc1cc(Br)ccc1NC(=O)CSc1nnc(-c2ccccc2O)n1-c1ccccc1	0.9	.	2.0
O=C(O)C1C2CCC(C2)C1C(=O)c1ccccc1 (configuration not stated)	1.8	-23.2	0.9
C[C@H]1CN([C@@H](C)CO)C(=O)Cc2cc(NC(=O)Nc3ccc(F)cc3)ccc2O[C@H]1CN(C)S(=O)(=O)c1ccc(Cl)cc1	-2.0	13.3	114.4*
Clc1ccc2nc(Cl)cc(-c3ccccc3)c2c1	-0.9	0.7	70.8
CCCCCC(=O)O[C@]1(C(C)=O)CCC2C3CCC4=CC(=O)CC[C@]4(C)C3CC[C@@]21C (some centres not stated)	.	96.4*	110.0*
C[C@H](CO)N1C[C@H](C)[C@H](CN(C)Cc2ccc3c(c2)OCO3)Oc2c(NC(=O)Nc3ccc4c(c3)OCO4)cccc2C1=O	1.0	-54.2	?
N#CCc1ccc(NC(=O)Cc2ccccc2[N+](=O)[O-])cc1	-0.6	.	30.3
COc1ccc(S(=O)(=O)N(C)CC(=O)Nc2cccc(SC)c2)cc1C	.	.	-3.7
COc1ccc(CN(C)C[C@H]2Oc3c(NC(=O)Nc4ccc(OC)cc4)cccc3C(=O)N([C@@H](C)CO)C[C@H]2C)cc1	-0.4	1.7	14.3
C[C@@H]1CN([C@H](C)CO)C(=O)Cc2cc(NS(=O)(=O)c3cccs3)ccc2O[C@H]1CN(C)Cc1ccc(Oc2ccccc2)cc1	.	45.1	88.5*
N#Cc1c(NC(=O)c2cc3nc(-c4ccco4)cc(C(F)(F)F)n3n2)sc2c1CCC2	0.0	.	19.3
Cc1cc(C)c(NC(=O)CN(c2cccc(Cl)c2C)S(C)(=O)=O)c(C)c1	0.1	.	-3.5
C[C@H](CO)N1C[C@H](C)[C@H](CN(C)C(=O)Nc2ccc(C(F)(F)F)cc2)Oc2c(NC(=O)c3nc4ccccc4s3)cccc2C1=O	-8.0	?	103.6*
COc1ccc(NC(=O)CSc2nc3c(c(C(F)(F)F)c2C#N)CCC3)c(OC)c1	.	.	0.8
COC(=O)c1ccc(NC(=O)CN2C(=O)C3C4CC(c5ccccc5)C(C4)C3C2=O)cc1 (configuration not stated)	.	.	49.3
Cc1ccc(S(=O)(=O)/C=C/C#N)cc1	-59.9	98.1*	141.8*
COC(=O)c1cc(NC(=O)CSc2nnc(N)s2)ccc1Cl	-1.5	.	109.8*
C[C@@H]1CN([C@H](C)CO)C(=O)Cc2cc(N(C)C)ccc2O[C@H]1CN(C)Cc1ccc(Oc2ccccc2)cc1	-3.9	-13.1	109.6*
C[C@@H]1CN([C@@H](C)CO)C(=O)c2cccc(NS(=O)(=O)c3ccc(Cl)cc3)c2O[C@@H]1CN(C)Cc1ccc(Oc2ccccc2)cc1	-2.0	10.8	87.5*
COc1ccc(NC(=O)Nc2ccc3c(c2)CC(=O)N([C@H](C)CO)C[C@H](C)[C@H](CN(C)S(=O)(=O)c2ccc(Cl)cc2)O3)cc1	.	-72.8	122.5*
CC(C)NC(=O)Nc1cccc2c1O[C@H](CN(C)Cc1ccc(Oc3ccccc3)cc1)[C@@H](C)CN([C@H](C)CO)C2=O	-3.2	21.1	88.8*
CC(C(=O)Nc1ccccc1Cl)N(c1ccc(Cl)cc1)S(C)(=O)=O (configuration not stated)	-1.5	.	-4.3
CC(C)NC(=O)N(C)C[C@@H]1Oc2c(NC(=O)Nc3ccc(C(F)(F)F)cc3)cccc2C(=O)N([C@@H](C)CO)C[C@H]1C	.	?	14.7
C[C@@H]1CN([C@@H](C)CO)C(=O)c2cccc(NC(=O)NC3CCCCC3)c2O[C@H]1CN(C)CC1CCCCC1	-1.9	5.3	102.3*
COc1ccc2cc1/C=C\NC(=O)C(Cc1ccccc1)NC(=O)C1C(CCN1C(=O)C(NC(=O)C(C)N(C)C)C(C)C)O2 (configuration not stated)	1.3	24.3	20.6
CCOc1ccc2c(c1)sc(=NC(=O)c1ccc(S(=O)(=O)N3CCCCC3C)cc1)n2CC (configuration not stated)	2.7	-22.8	31.3
